Test results from PubChem BioAssay (NCI).
About 79,000 compounds went through this panel and 15% of them were active in at least one assay; those are over-represented in the sample as a whole. The source made the active and inactive calls. Cut-off read from the data, not from the text of the source: active = growth inhibition above about 70%; inactive = the rest. Where a SMILES comes first, the peptide text is derived from it. Bridges are numbered along the chain shown (N, C = ends). [ ]: non-standard residue; d: D form. The star is where a group is joined. Cbz = O=C(OCc1ccccc1)*; Aib = CC(C)(N)C(=O)O; OBn = c1ccc(CO*)cc1; βAla = NCCC(=O)O

Assays:
[1] = NCI Yeast Anticancer Drug Screen. Data for the rad50 strain (AID 155);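 note: 0% = growth of vehicle-only cultures of the same strain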; conditions: S. cerevisiae rad50 strain growth inhibition; at 50.0 µM; stronger effect = higher value
Method in brief: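 Genetically altered yeast (DNA repair pathway); compound treatment; growth inhibition vs vehicle ctrl.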

[2] = NCI Yeast Anticancer Drug Screen. Data for the mec2-1 strain (AID 157); conditions: S. cerevisiae mec2-1 strain, at 50.0 µM, stronger effect = higher value
Method in brief: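 Compounds were applied to mec2-1 yeast cells. Their growth was then compared with that of vehicle-treated cultures to give growth inhibition.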

[3] = NCI Yeast Anticancer Drug Screen. Data for the sgs1 mgt1 strain (AID 161);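 note: 0% = growth of cultures given vehicle only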; conditions: S. cerevisiae sgs1 mgt1 strain, at 50.0 µM, stronger effect = higher value
Method in brief: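 This yeast growth screen uses a strain with defined DNA-repair lesions; compound-treated growth is compared with vehicle-treated growth.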

[4] = NCI Yeast Anticancer Drug Screen. Data for the cln2 rad14 strain (AID 165);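 note: 0% = growth equal to vehicle treated cultures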; conditions: S. cerevisiae cln2 rad14 strain, at 50.0 µM, stronger effect = higher value
Method in brief: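 Strain: cln2 rad14 yeast, altered in cell cycle control and DNA damage repair. Read-out: growth inhibition vs vehicle.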

[5] = NCI Yeast Anticancer Drug Screen. Data for the bub3 strain (AID 167); conditions: S. cerevisiae bub3 mutant strain, at 50.0 µM, stronger effect = higher value
Method in brief: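 Yeast carrying a defined mutation is treated with each compound, and growth is compared with that of vehicle-exposed cells to give inhibition.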

[6] = NCI Yeast Anticancer Drug Screen. Data for the mlh1 rad18 strain (AID 175); conditions: S. cerevisiae mlh1 rad18 strain growth inhibition; at 50.0 µM; stronger effect = higher value
Method in brief: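 A repair-deficient yeast strain is exposed to test compound, and growth is scored relative to vehicle-treated controls.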

Measured: growth inhibition

CCCCCCCC(=O)NNCc1ccccc1
inactive: [1] -16.1% | [2] 33.2% | [3] 15.6% | [4] 3.35% | [5] 15.9% | [6] 6.9%

O=P(O)(O)OP(=O)(O)OCC1OC(n2cnc3c(=S)nc[nH]c32)C(O)C1O (centres undefined)
inactive: [1] -2.65% | [2] 3.5% | [3] -5% | [4] -9.2% | [5] 3.55% | [6] 2.85%

O=C1CN(c2cccc(Cl)c2)C(=O)CN1/N=C/c1ccc(O)c(O)c1
inactive: [1] -29.1% | [2] 0.15% | [3] 3.45% | [4] -6.95% | [5] 46% | [6] -8.9%

COC(=O)C1CSC(C)(C)N1 (centres undefined)
inactive: [1] 10.6% | [2] -8.55% | [3] -1.5% | [4] -0.95% | [5] -7.35% | [6] 4.35%

COc1cccc(C2ON=C(c3ccccc3)N2C23CC4CC(CC(C4)C2)C3)c1 (centres undefined)
inactive: [1] 8.5% | [2] -3.4% | [3] -34.2% | [4] -6.7% | [5] 10.1% | [6] 14.9%

C=CC(C/C(C)=N/Nc1ccc([N+](=O)[O-])cc1[N+](=O)[O-])c1ccccc1 (centres undefined)
inactive: [1] -17.7% | [2] -4.85% | [3] -17.6% | [4] -54.4% | [5] -19.6% | [6] -8%

CCCCCCCCCCCCCCCCCCCC/C=C/C1CC(=O)OC1=O (centres undefined)
inactive: [1] -4.8% | [2] -6% | [3] 16.9% | [4] 26.8% | [5] 16.9% | [6] 7.1%

N=C1N=Nc2nc(C(C(=O)c3cccs3)c3nc4n(c3O)C(=N)N=N4)c(O)n21 (centres undefined)
inactive: [1] -5.1% | [2] 17.1% | [3] -1.25% | [4] -15.3% | [5] 1.7% | [6] -12.3%

CCn1c2ccccc2c2cc(N=Nc3cc(N)ccc3N(C)C)ccc21
inactive: [1] -3.35% | [2] -7.85% | [3] -9.1% | [4] -22.3% | [5] -5.05% | [6] -4.6%

Nc1c(N=Nc2ccc(S(=O)(=O)Nc3cnccn3)cc2)cc(S(=O)(=O)O)c2ccccc12
inactive: [1] 10.6% | [2] -2.45% | [3] 8.3% | [4] 5.9% | [5] 9.8% | [6] 26.6%

COc1ccc2c(c1)c(=O)c1ccccc1n2/C=C/C(=O)O
inactive: [1] -6% | [2] -14.8% | [3] -8.9% | [4] 3.75% | [5] -3.05% | [6] 2.25%

O=NNc1ccc(Sc2ccc(NN=O)nc2)cc1
inactive: [1] 4.65% | [2] -7.4% | [3] 8.45% | [4] 17% | [5] -3.15% | [6] 21.9%

O=C(NCC(C(=O)OCc1ccccc1)C(=O)OCc1ccccc1)OCc1ccccc1
inactive: [1] -8.9% | [2] -13.8% | [3] 1.55% | [4] -14.1% | [5] -24.4% | [6] -12.3%

O=C(NCC(O)CNC(=O)C(F)(F)F)C(F)(F)F
inactive: [1] 5.2% | [2] 7.75% | [3] 8.75% | [4] 28.4% | [5] 14.4% | [6] -27.2%

CCC(=O)OCC(C)COC(=O)CC
inactive: [1] 9.55% | [2] 11.8% | [3] 4.1% | [4] 1.05% | [5] -8.4% | [6] -5.25%

O=S(=O)(O)C(Cc1nc2ccccc2[nH]1)S(=O)(=O)OCCC1S(=O)(=O)OCCOS1(=O)=O (centres undefined)
inactive: [1] 0% | [2] -0.4% | [3] 29.5% | [4] -18.9% | [5] 13.1% | [6] -24.9%

CCOC(=O)c1ccc(NC(=S)NC(=O)c2cccc([N+](=O)[O-])c2)cc1
inactive: [1] -3.15% | [2] 6.55% | [3] 16.1% | [4] -12.8% | [5] 15.1% | [6] 15.2%

CC(=O)Nc1ccc(/C=N\N=C\c2ccc(NC(C)=O)cc2)cc1
inactive: [1] 1.95% | [2] 13.7% | [3] 28.4% | [4] -4.6% | [5] 29.9% | [6] 28.6%

CCN(CC)CCNCc1c[nH]c(=S)[nH]c1=O
inactive: [1] -7.25% | [2] -1% | [3] -19.4% | [4] -1.05% | [5] 1.35% | [6] -9.45%

O=C(OCCCl)C1OC(n2cc(F)c(=O)[nH]c2=O)CC1O (centres undefined)
inactive: [1] 23.4% | [2] 3.35% | [3] 2.5% | [4] 8.7% | [5] 2.55% | [6] -3.1%

O=C1Nc2ncnc(Cl)c2Cc2ccccc21
inactive: [1] -2.6% | [2] -6.9% | [3] -0.75% | [4] -12.9% | [5] -6.15% | [6] -12.1%

COc1cc(C2c3cc4c(cc3OC(NCCc3ccccc3)C2C)OCO4)cc(OC)c1OC (centres undefined)
inactive: [1] -15.8% | [2] -41.4% | [3] -0.3% | [4] -25.4% | [5] 0.6% | [6] 11.4%

O=C(O)C(=O)/C=C(\O)c1ccc(Br)cc1
inactive: [1] 32.3% | [2] 11.8% | [3] 3.7% | [4] -12.1% | [5] 36.4% | [6] 30.1%

Nc1ncnc2c1c1cncnc1n2C1OC(CO)C(O)C1O (centres undefined)
inactive: [1] 9.55% | [2] -4.75% | [3] -9.55% | [4] 16.1% | [5] 7.45% | [6] 17.1%

CC1(C)COCOC1c1ccccc1 (centres undefined)
inactive: [1] -6.2% | [2] 11.3% | [3] -21.4% | [4] -11.8% | [5] -1% | [6] 6.4%

CC1(C)NC(=O)C(NC(=O)C(CC(=O)OCc2ccccc2)NC(=O)OCc2ccccc2)CCCCNC(=O)CCNC1=O (centres undefined) (Cbz-D(OBn)K[Aib][βAla]; lactam 2-C; configuration not given here)
inactive: [1] -0.7% | [2] -11.6% | [3] -7.95% | [4] 20.4% | [5] -2.35% | [6] 1.3%

CC(C)c1nnnn1C12CC3CC(CC(C3)C1)C2
inactive: [1] 2.75% | [2] -13.2% | [3] 1% | [4] -17.4% | [5] -3.3% | [6] 11.5%

N/N=C(\C(=O)Nc1ccc(Cl)cc1Cl)C(c1cnc2ccccc2n1)[N+](=O)[O-] (centres undefined)
inactive: [1] 12.5% | [2] -21.9% | [3] -3.6% | [4] -20.6% | [5] -9.45% | [6] 0.45%

c1ccc2c(c1)nnn2CN1CCOCC1
inactive: [1] -6.3% | [2] 17.1% | [3] -26.6% | [4] -22.9% | [5] 3.15% | [6] 5.7%

CC(=O)N(C)c1cccc2cccc(S(=O)(=O)O)c12
inactive: [1] -18.2% | [2] -19.1% | [3] -17.1% | [4] -59.2% | [5] -2.05% | [6] -15.3%

O=C(Nc1cc2[nH]c(=O)c3ccccc3c2cc1[N+](=O)[O-])C(F)(F)F
inactive: [1] 40% | [2] -5.85% | [3] 10.8% | [4] 0.9% | [5] -12.4% | [6] 0.25%

O=C1c2cccc3c(Br)ccc(c23)C(=O)N1CCCN1CCOCC1
active: [2] 77.7% | [3] 80.2% | [4] 86.7% | [5] 92.5%
inactive: [1] 63.5% | [6] 60.2%

c1ccc(C2OC(c3ccccc3)c3ccccc32)cc1 (centres undefined)
inactive: [1] 7.55% | [2] -6.8% | [3] 12.4% | [4] -2.05% | [5] 24.1% | [6] 12.2%

O=C(Nc1ccccc1)Oc1ccc(Cl)cc1Cc1ccccc1
active: [1] 99.7% | [2] 99.8% | [3] 99.8% | [4] 99.8% | [5] 99.8% | [6] 99.8%

COCCOC(=O)CO
inactive: [1] 4.35% | [2] 3.85% | [3] -4.7% | [4] 2.25% | [5] 7.8% | [6] 5.5%

Cc1c(C#N)c2n(c1C)CCN2
inactive: [1] -14.3% | [2] -14.1% | [3] -9.2% | [4] -36% | [5] -5.65% | [6] -4.45%

CC(=O)CC(=O)Nc1ccccc1C
inactive: [1] -5.2% | [2] 5.95% | [3] 2.4% | [4] -27.4% | [5] -11.2% | [6] -22.7%

CCOc1ccc(NC(=O)C(Br)C(Br)C(=O)O)cc1 (centres undefined)
active: [1] 85.7% | [2] 98.5% | [3] 96.8% | [4] 95.4% | [5] 98.5% | [6] 94.6%

O=C(O)C1C(c2ccccc2)CC(=O)N1c1ccc(Cl)cc1 (centres undefined)
inactive: [1] 1.55% | [2] 8.25% | [3] 5.75% | [4] 1.1% | [5] 19.6% | [6] -7.6%
